High-throughput results deposited in PubChem BioAssay by The Scripps Research Institute Molecular Screening Center.
Shown are actives, neighbours in structure and some others; about 1.3% of the full set was active somewhere.
LYPLA2 inh: LYPLA2 inhibitors, primary screen, counter-screen for PME1 inhibitor project, biochemical, fluorescence polarization, FP-Rh probe ABPP | inhibition, % at 5.9 µM | recombinant LYPLA2 | Acyl-protein thioesterase 2 (Homo sapiens), O95372 | 320,000 compounds, 0.38% hits;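 active = inhibition above the screen-wide mean plus 3 SD, limit set per campaign, cut at about 26% in these data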
EBNA-1 inhibitor: EBNA-1 DNA-binding inhibitors, primary screen, biochemical, fluorescence polarization | AID 1950, 2009 | inhibition, % at 14.8 µM | 300,000 compounds, 0.34% hits; in the data active = inhibition above about 28%
LYPLA1 counter: LYPLA1 inhibitors, primary screen, counter-screen for PME1 inhibitor project, biochemical, fluorescence polarization, FP-Rh probe ABPP; AID 2174, 2009; 320,000 compounds, 0.16% hits; recombinant LYPLA1; inhibition, % at 5.9 µM;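 active = inhibition above the mean of all tested compounds plus 3 SD, set per campaign, cut at about 14% in these data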;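 note: inhibitors block serine hydrolase probe labeling of LYPLA1 so polarization falls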
PREPL inhibitor: PREPL enzyme inhibitors, primary screen, biochemical, fluorescence polarization; recombinant PREPL, fluorescence polarization activity-based probe; 320,000 compounds, 0.68% hits; Prolyl endopeptidase-like (Homo sapiens), Q4J6C6; inhibition, % at 5.96 µM
Target sequence (Q4J6C6 whole entry, looked up): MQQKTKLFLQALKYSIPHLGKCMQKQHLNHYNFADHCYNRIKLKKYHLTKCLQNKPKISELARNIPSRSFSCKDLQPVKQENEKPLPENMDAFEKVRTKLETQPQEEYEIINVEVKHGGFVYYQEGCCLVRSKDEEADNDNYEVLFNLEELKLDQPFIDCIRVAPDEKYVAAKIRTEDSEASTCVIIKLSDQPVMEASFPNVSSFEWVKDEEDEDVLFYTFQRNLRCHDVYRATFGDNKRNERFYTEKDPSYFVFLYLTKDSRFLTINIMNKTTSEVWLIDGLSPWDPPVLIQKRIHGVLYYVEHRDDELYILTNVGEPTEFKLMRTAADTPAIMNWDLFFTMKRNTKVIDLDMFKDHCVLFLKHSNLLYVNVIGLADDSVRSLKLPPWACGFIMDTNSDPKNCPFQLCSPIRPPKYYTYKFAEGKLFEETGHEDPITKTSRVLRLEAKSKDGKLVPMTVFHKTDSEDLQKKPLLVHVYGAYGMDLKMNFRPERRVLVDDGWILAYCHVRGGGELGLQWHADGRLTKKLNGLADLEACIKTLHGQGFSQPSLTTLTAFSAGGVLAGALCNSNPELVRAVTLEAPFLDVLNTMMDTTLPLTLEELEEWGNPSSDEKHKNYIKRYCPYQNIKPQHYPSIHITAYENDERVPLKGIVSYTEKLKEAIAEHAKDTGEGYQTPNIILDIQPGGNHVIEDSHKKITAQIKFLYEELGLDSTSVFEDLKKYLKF
ZTA DNA inh: counter-screen for EBNA-1 inhibitors: inhibitors of Epstein-Barr virus ZTA; inhibition, % at 11 µM; AID 2234; ZTA-DNA binding, fluorescence polarization; 320,000 compounds, 0.15% hits; P03206; in the data active = inhibition above about 33%
PREPL confirm: human PREPL enzyme inhibitors, confirmation, biochemical, fluorescence polarization; recombinant PREPL, fluorescence polarization activity probe; inhibition, % at 5.96 µM; shares compounds with PREPL inhibitor; 2,000 compounds, 67% hits; AID 2803, 2010
Hits are given with their value; n = inactive; x = no result given. Cut-off read from the data, not from the text of the source, unless noted: active = inhibition above about 43%; inactive = the rest.

SMILES | LYPLA2 inh | EBNA-1 inhibitor | LYPLA1 counter | PREPL inhibitor | ZTA DNA inh | PREPL confirm
COc1cc(/C=N/Nc2nc(Nc3ccccc3)nc(-n3nc(C)cc3C)n2)cc(OC)c1OC | n | n | n | n | n | x
COc1cc(-c2nc3c[n+](CC(=O)c4ccccc4)ccc3n2C)cc(OC)c1OC | n | n | n | 53 | n | n
O=C(COC(=O)/C=C/c1ccc(Cl)cc1)Nc1cccc(S(=O)(=O)NC2=NCCCCC2)c1 | x | x | x | 44 | x | n
O=C(Nc1ccc(Cl)c(Cl)c1)C1C2C=CC3(O2)C1C(=O)N(CCN1CCCCC1)C3C(=O)NC1CCCCC1 (stereo not drawn) | n | n | n | 50 | n | 52
CCOc1ccc(-c2c(=O)n(OCc3ccccn3)c3ccccc3[n+]2[O-])cc1 | n | n | n | 68 | n | 50
CC(C)c1ccc(CNc2ccc(N3CCOCC3)cc2)cc1 | n | n | n | 52 | n | 55
O=C1N[C@@H](Cc2c[nH]c3ccccc23)COC(=O)[C@H](Cc2ccc(F)cc2)C/C=C\C[C@@H]1CC(=O)N(CCO)Cc1ccccc1 | x | x | x | n | x | x
COc1ccc(O)c(/C=N/Nc2nc(Nc3ccccc3)nc(-n3nc(C)cc3C)n2)c1 | n | n | n | 44 | n | n
COc1cc(/C=C2/C(=N)N3C(SC)=NSC3=NC2=O)ccc1OC(=O)c1ccco1 | n | n | n | 54 | n | 64
O=C1NC(=S)S/C1=C/c1ccc(OC(=O)c2ccco2)cc1 | n | n | n | 65 | n | 69
O=C1N[C@@H](Cc2ccccc2)COC(=O)[C@@H](Cc2ccc(F)cc2)CC/C=C/C[C@@H]1CC(=O)N(CCO)Cc1ccccc1 | x | x | x | 44.0 | x | 43.3
COCCN(CC(=O)Nc1ccccc1C(F)(F)F)C(=O)/C=C/c1ccc2ccccc2n1 | n | x | n | n | n | x
O=C(C[C@@H]1C/C=C\CCC(=O)OC[C@@H]2CCCN2C1=O)N[C@@H](CO)Cc1ccccc1 | x | x | x | n | x | x
Cc1ccc(NC(=O)Cn2nnc(C(=O)NCCc3ccccc3)c2N)c(C)c1 | n | n | n | n | n | x
Cc1ccc(NC(=O)CSc2ncc3ccccn23)cc1 | n | n | n | n | n | x
CCC(=O)N(c1nnc(SCC(=O)NN2C(=O)NC3(CCC(C)CC3)C2=O)s1)C1CC1 (stereo not drawn) | n | x | n | n | n | x
Nc1ccc(N(c2ccccc2)c2ccc(N)cc2)cc1 | n | n | n | 48 | n | n
NC(=O)C(c1ccccc1)c1ccc(C(=O)c2ccccc2)cc1 (stereo not drawn) | n | n | n | n | n | x
CCN1/C(=C/c2cccc[n+]2C)Sc2ccc(OC)cc21 | n | n | n | 48 | n | 46
CCc1ccccc1NC(=O)CN1C(=O)c2ccccc2S1(=O)=O | n | n | n | n | n | x
Cc1cc(Br)cc(Cl)c1OCC(=O)N1CCN(C(=O)c2ccco2)CC1 | n | x | n | n | n | x
O=C(COC(=O)/C=C/c1ccccc1Cl)NC(=O)NCc1ccccc1 | n | x | n | n | n | x
CN(C)CC(C)(C)CNS(=O)(=O)c1ccc(Cl)s1 | n | n | n | n | n | x
CNC(=S)N1N=C(c2ccc(Br)cc2)CC1c1ccc(N(C)C)cc1 (stereo not drawn) | n | n | n | 48 | n | 50
S=C(NCCCN1CCOCC1)N1CCN(c2nc(-c3ccc(Cl)cc3)cs2)CC1 | n | n | n | 44 | n | 43
SMILES | LYPLA2 inh | EBNA-1 inhibitor | LYPLA1 counter | PREPL inhibitor | ZTA DNA inh | PREPL confirm
Cc1[nH]c2ccccc2c1C(=O)C(=O)N1CCN(c2ccccc2)CC1 | n | n | n | n | n | x
Cc1sc2ncnc(N/N=C/c3ccccc3O)c2c1C | n | n | n | 66 | n | 65
Cc1nn(-c2ccccc2)nc1C(=O)c1c(C)[nH]n(-c2ccccc2)c1=O | n | n | n | n | n | x
O=C(COC(=O)c1ccc(C(F)(F)F)cc1)Nc1cccc(S(=O)(=O)NC2=NCCCCC2)c1 | x | x | x | 46 | x | n
CC(=O)CCC(=O)N1CCCC(CNC(=O)c2ccc(-c3ccccc3)cc2)C1 (stereo not drawn) | n | n | n | 43 | n | n
Oc1cc(Nc2ccncc2)cc2cccnc12 | x | x | x | 47 | x | 51
C/C=C/C(=O)OCC(=O)Nc1ccc(SC(F)F)cc1 | n | n | n | n | n | x
O=C(N/N=C/c1c(Cl)[nH]c2ccccc12)c1ccc2c(c1)OCCO2 | n | n | n | n | n | x
CC(C)(C)[C@@H]1COC(=O)[C@H](Cc2ccc(F)cc2)CC/C=C\C[C@@H](CC(=O)N(CCO)Cc2ccccc2)C(=O)N1 | x | x | x | 47.3 | x | 50.7
Cn1c(N/N=C/c2c[nH]c3ccccc23)nc2ccccc21 | n | n | n | 53 | n | 65
Cc1cc(C(=O)COc2cccnc2[N+](=O)[O-])c(C)n1-c1ccccc1 | n | n | n | n | n | x
Cc1ccc2c(c1)c1c3n2CCN(CC(O)CNC(C)C)C3CCC1 (stereo not drawn) | n | n | n | 44 | n | n
CC1(C)N=C(N)N=C(N)N1c1ccc(Oc2ccc(Cl)cc2)c(Cl)c1 | n | n | n | 55 | n | 52
Brc1ccc(C=Nc2ccc(Nc3ccccc3)cc2)s1 | n | n | n | 99 | n | n
O=C1C=C(c2ccccc2)CC(c2cccs2)C1n1cnc([N+](=O)[O-])c1 (stereo not drawn) | n | n | n | 48 | n | 45
Cc1ccc(C)c(-c2nn(-c3cc(N4CCN(CCO)CC4)ccc3[N+](=O)[O-])c(=O)c3ccccc23)c1 | n | n | n | 62 | n | 57
CCC(=O)Nc1cccc(-c2nc3ccc(C)cc3o2)c1 | n | n | n | n | n | x
CCN1CCc2c(sc(NC(=O)Nc3ccc(Cl)c(Cl)c3)c2C(N)=O)C1 | n | n | n | 70 | n | 54
COCCN(C(=O)CCN1C(=O)C2CC=CCC2C1=O)c1c(N)n(CC(C)C)c(=O)[nH]c1=O (stereo not drawn) | n | x | n | n | n | x
O=c1c2ccccc2sc2ccc(NCCCN3CCOCC3)cc12 | n | n | n | 45 | n | n
COc1ccccc1C(=O)Nc1ccc(Br)cc1C | n | n | n | n | n | x
O=c1[nH]n2c(=O)c3c([nH]c2c1N=Nc1cccc(Cl)c1)CCCC3 | n | n | n | 55.4 | n | 57.6
CCOc1nc2cnccc2n(CC(=O)Nc2ccccc2C(=O)OC)c1=O | n | n | n | n | n | x
Cc1nc2ncnn2c(N2CCCC(C(=O)Nc3ccccc3Br)C2)c1C (stereo not drawn) | n | n | n | n | n | x
Cc1ccsc1C(=O)Nc1ccc(F)c([N+](=O)[O-])c1 | n | n | n | 45 | n | n
Cc1ccc(NC(=O)c2ccc(NCCc3ccccc3)c([N+](=O)[O-])c2)cc1F | n | n | n | n | n | x
CN1CCc2c(n(CC(O)CNCc3ccccc3)c3ccccc23)C1=O (stereo not drawn) | n | n | n | n | n | x
CCOc1cc(/C=C2/SC(=S)NC2=O)ccc1OC(=O)c1ccco1 | n | n | n | 66 | n | 67
